CSC inhib: blocks cancer stem cells; cancer stem cell-like cells viability, luminescence; inhibition, % at 7.5 µM; 1.1% of 300,000 active; AID 2717; in the data active means inhibition above about 75%; inconclusive means no clear call, values can overlap the other calls; tested in HMLE shEcad cells
PP1 inh: PP1-alpha (human) inhibition in PP5 counter-screen; inhibition, % at 6.7 µM; 0.9% of 320,000 active; purified PP1alpha, OMFP fluorescence; P62136;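 active means inhibition above the mean inhibition of all tested compounds plus 3 SD, computed separately for each screening campaign, cut at about 15% in these data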
ALR H2O2 inh: inhibitors of human sulfhydryl oxidase ALR. purified ALR, DTT oxidation, H2O2 HRP-luminol luminescence. inhibition, % (test concentration not listed). 3.8% of 290,000 active. AID 485317;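 active means mean replicate inhibition above about 79%, with every replicate also reaching it, limit read from the data; inconclusive means only one of the two criteria met; inactive means mean below limit and not every replicate reaching it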
Calb FLC: affects C. albicans growth with fluconazole; C. albicans CaCi-2 (fluconazole-resistant clinical isolate) + fluconazole, Alamar Blue growth, 48 h; growth inhibition, % (concentration not given with the values); 0.57% of 300,000 active;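 active means growth inhibition above about 58% in most replicates, limit read from the data, passing the limit was not always enough; inconclusive means exactly half the replicates above a set limit; inactive means most replicates below a set limit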;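 further: all wells also contain fluconazole at 8 µg/ml as a sub-toxic cotreatment; 0% = median of DMSO wells and 100% = median of geldanamycin control wells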
PP5 primary: PP5 (human) phosphatase inhibition; 0.18% of 320,000 active; inhibition, % at 6.7 µM; P53041; purified PP5c, OMFP substrate fluorescence;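 active means inhibition above the campaign's mean inhibition across all tested compounds plus 3 SD, cut at about 9.5% in these data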;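 further: 0% = DMSO only and 100% = 100 µM cantharidin control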
Target sequence (P53041 whole entry, looked up): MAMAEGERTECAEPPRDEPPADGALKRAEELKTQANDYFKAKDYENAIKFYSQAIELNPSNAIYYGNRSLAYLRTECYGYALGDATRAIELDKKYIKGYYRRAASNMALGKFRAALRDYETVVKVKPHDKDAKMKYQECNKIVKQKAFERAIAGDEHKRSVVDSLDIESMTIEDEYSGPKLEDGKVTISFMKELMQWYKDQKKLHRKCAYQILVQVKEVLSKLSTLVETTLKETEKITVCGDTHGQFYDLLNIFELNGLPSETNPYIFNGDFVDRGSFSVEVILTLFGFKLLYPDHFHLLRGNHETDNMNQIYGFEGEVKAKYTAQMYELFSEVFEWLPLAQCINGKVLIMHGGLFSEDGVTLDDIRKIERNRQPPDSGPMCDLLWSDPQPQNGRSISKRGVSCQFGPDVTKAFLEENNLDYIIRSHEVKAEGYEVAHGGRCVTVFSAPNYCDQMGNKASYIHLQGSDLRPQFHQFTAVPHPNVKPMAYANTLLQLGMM
Starred values were filed as active, the others as inactive; ? = inconclusive; . = no result given. An excerpt weighted towards active compounds, which were near 5.4% of everything screened.

SMILES | CSC inhib | PP1 inh | ALR H2O2 inh | Calb FLC | PP5 primary
CC(=O)Oc1ccc(/C=C2\C=C(c3ccc(C)cc3)OC2=O)cc1 | 4 | 0 | 3 | 2 | 1
CCOc1cc(/C=N/Nc2nc(-c3cccs3)c(NC(C)=O)s2)ccc1O | -4 | -4 | 95* | -10 | 0
COc1cc(/C=C2\C(=O)NN(c3ccccc3)C2=O)cc([N+](=O)[O-])c1O | 6 | -2 | 98* | 109* | 2
Cc1ccc(NC(=O)c2sccc2C)nc1 | 29 | -7 | 8 | -7 | 3
CC(C(=O)Nc1ccc(C(=O)O)c(O)c1)N1C(=O)/C(=C\c2ccco2)SC1=S (stereo not drawn) | -9 | -2 | 18 | -2 | -4
CCc1ccc(C2NC(=S)NC3=C2C(=O)N(c2ccccc2OC)C(c2ccc(CC)cc2)N3)cc1 (stereo not drawn) | . | 12 | -4 | 3 | 4
CC1(C)CC2CC(C)(CN2C(=O)COC(=O)c2ccc(NC(=O)CC#N)cc2)C1 (stereo not drawn) | -21 | . | 98* | . | .
Cc1ccc(C(=O)ONc2ccc(N=NC(=O)c3ccccc3O)cc2)cc1 | 78* | -2 | 14 | -33 | 1
O=c1cc(CSc2ccc(Cl)cc2)nc(-c2ccccn2)[nH]1 | 94* | 16* | -11 | 112* | -2
Fc1ccc(CSc2ccc(-c3ccco3)nn2)cc1 | . | 1 | 98* | -10 | 0
Cc1ccc(-c2cccc(CN3CCN(C4CCN(C(C)C)CC4)C(CCO)C3)c2)o1 (stereo not drawn) | 7 | -5 | 0 | -4 | -1
O=C(CCCn1c(=S)[nH]c2ccsc2c1=O)Nc1ccc2c(c1)OCO2 | 28 | -1 | 5 | -4 | -2
O=C1c2ccccc2C(=O)N1CC(O)Cn1nnc2ccccc21 (stereo not drawn) | -10 | -2 | -6 | 24 | 1
O=C1[C@@H]2Cc3c([nH]c4ccccc34)C(c3cccc(Br)c3)N2C(=O)CN1C1CCN(Cc2ccccc2)CC1 (stereo partly drawn) | 82* | 9 | -6 | -3 | 5
COc1ccc(N2CCN(C(CNC(=O)COc3ccccc3)c3ccco3)CC2)cc1 (stereo not drawn) | 3 | -2 | 89* | 1 | 2
Cc1ccc(Nc2c(-c3ccc(N4CCOCC4)cc3)nc3ncccn23)cc1C | -2 | 3 | 94* | -7 | 4
Cc1c(Nc2scc(-c3ccccc3)[n+]2-c2ccccc2)c(=O)n(-c2ccccc2)n1C | 15 | -1 | -11 | 79 | 1
CC1=C(C(N)=O)C(c2ccc(C)o2)C(C(N)=O)=C(C)N1 | 3 | -1 | 1 | 71* | 1
CCn1c(SCC(=O)c2ccccc2)nc2c(c1=O)SC(C)C2 (stereo not drawn) | -11 | 5 | 99* | 3 | 0
Cc1cc(O)ccc1NC(=S)NC(=O)c1cncc(Br)c1 | 22 | 2 | . | 87* | 6
O=C(C1CCCC1)N1CCN(S(=O)(=O)c2ccc(F)cc2)CC1 | -5 | 1 | . | -15 | 2
O=C(CN1C(=O)/C(=C\c2cccc(F)c2)Oc2ccccc21)N1CCN(c2ccccn2)CC1 | -16 | -1 | -12 | -12 | -1
O=C(Nc1nc2ccccc2[nH]1)C1CC1 | . | -5 | 21 | -20 | 1
CC(=O)Nc1ccc(SC[C@H](CC(C)C)N2CCN(CCc3ccccc3)CCC2=O)cc1 | 12 | -3 | 99* | -7 | 0
Cn1c(CN2CCN(CCO)CC2)c(C#N)c2ccccc21 | -5 | 3 | -1 | 33 | 1
SMILES | CSC inhib | PP1 inh | ALR H2O2 inh | Calb FLC | PP5 primary
O=C(NCc1cccnc1)c1sc2cc(Cl)ccc2c1Cl | -4 | 6 | 10 | 3 | -1
COc1ccc(-c2cc(C(=O)N/N=C(\C)c3ccco3)c3ccccc3n2)c(OC)c1 | -2 | 5 | 9 | 6 | 4
Nc1cc(OC(=O)c2ccc(F)cc2)nn1S(=O)(=O)c1ccc(F)cc1 | 10 | -5 | 3 | 3 | 1
CC1CN(C(=S)SCCN2Cc3ccccc3C2=O)CC(C)O1 (stereo not drawn) | -7 | -4 | -6 | 19 | -1
COc1ccc(/C=N/N=C2/NC(=O)C(CC(=O)O)S2)cc1OCc1ccc(Cl)cc1Cl (stereo not drawn) | 11 | 4 | 7 | 6 | 1
O=C(CCN1CCCCC1)N/N=C/c1ccc(Br)cc1 | -7 | 2 | 0 | 6 | 1
O=C1CNC(=S)N1CCc1ccc(O)c(O)c1 | 8 | -1 | 100* | -7 | 2
COc1ccc(/C=N/NC(=O)CSCc2ccc([N+](=O)[O-])cc2)cc1OC | -8 | -5 | 16 | 7 | 1
O=C(CSc1ncnc2ccccc12)Nc1ccc2c(c1)OCCO2 | -1 | -3 | 95* | -24 | 1
Cc1ccc(S(=O)(=O)N2CCN(C(=O)COC(=O)c3ccc(Br)o3)CC2)c(C)c1 | -11 | -5 | 3 | -4 | 1
COc1cc(C=O)ccc1OCCCCOc1ccccc1[N+](=O)[O-] | -16 | 0 | 96* | 13 | 2
O=C(NC(Nc1ncc(S(=O)(=O)c2ccc([N+](=O)[O-])cc2)s1)(C(F)(F)F)C(F)(F)F)c1ccc(Cl)cc1 | 89* | 8 | -16 | 10 | 3
O=C(NCc1n[nH]c(=S)n1-c1ccc(Cl)c(Cl)c1)c1ccc(S(=O)(=O)N2CCCCC2)cc1 | 7 | -2 | 89* | -4 | 1
CC(C)(C)c1ccc(C(=O)CCCSC2=C(C#N)C(c3ccco3)C3=C(CCCC3=O)N2)cc1 (stereo not drawn) | . | 8 | 3 | . | 3
Cc1ccc2c(c1)cc(C(=O)N1CCN(c3ccccn3)CC1)n2C | -15 | -1 | . | 7 | 5
Cc1[nH]c2ccccc2c1/C=N/NC(=O)CNC(=O)c1ccco1 | -17 | 7 | 95* | -4 | 5
Cc1cc(SCC(=O)Nc2ccc(O)cc2)n2ncc(-c3ccccc3)c2n1 | 22 | -1 | -8 | 3 | 2
c1ccc(-c2ccc(C(c3ccccc3)n3ccnc3)cc2)cc1 (stereo not drawn) | 23 | 16* | 0 | . | -1
O=C(Nc1nc2ccc(Cl)cc2s1)c1ccco1 | 5 | 2 | -3 | -15 | -2
CCCNC(=O)Cn1c(=O)/c(=C\c2ccc(-c3cccc([N+](=O)[O-])c3)o2)s/c1=C\C(=O)C(C)(C)C | 7 | 16* | 7 | -5 | 2
O=C(Nc1ccc(-c2nc3ccccc3s2)cc1)c1cc(-n2cnnc2)ccc1Cl | 24 | 2 | -7 | 64 | 1
CCNS(=O)(=O)c1ccc(NC(=O)c2cccnc2)cc1 | -7 | -2 | -3 | 100* | 0
OC(COc1ccccc1F)CN1CCC(Cc2ccccc2)CC1 (stereo not drawn) | 11 | -4 | -1 | -22 | 3
C/C(=N\O)c1ccc2[nH]ccc2c1 | 0 | -4 | 58 | 2 | 0
C=CCNC(=O)CSc1n[nH]c(-c2cc(Cl)ccc2OC)n1 | -5 | -3 | . | 7 | 2
CC(C)(C)OC(=O)NCCCCCc1cn(CC(=O)NCCCCCCCCCCC(=O)N2CCN(C(=O)OC(C)(C)C)CC2)nn1 | -1 | 2 | -4 | . | 1
Cc1csc(=N)n1-c1ccc(Cl)cc1 | -3 | -4 | 96* | -9 | 6

Screens: PubChem BioAssay, several laboratories
